Activity calls are given as the source filed them. How the source made its calls: active means hit-call score of the fitted dose curve at least 0.9, where 1 is the maximum; inactive means score below 0.9.
Tests used:
[1] = read-out: Tumor necrosis factor receptor superfamily member 6 (Homo sapiens) (UniProt P25445); assay: LTEA_HepaRG_FAS: Life Technologies and Expression Analysis (LTEA) Assay for Fas cell surface death receptor (FAS) using HepaRG (AID 2283447); conditions: mRNA level, 48 h; actives raise or lower the signal
How it was run: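 Differentiated HepaRG cells in serum-free induction medium were exposed 48 h to 8 half-log concentrations up to 100 uM in 0.5% DMSO, in duplicate. FAS mRNA was measured by qRT-PCR normalised to ACTB, GAPDH and POLR2A; bidirectional fit versus DMSO.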

[2] = read-out: Fatty acid synthase (Homo sapiens) (UniProt P49327); assay: LTEA_HepaRG_FASN: Life Technologies and Expression Analysis (LTEA) Assay for Fatty Acid Synthase (FASN) using HepaRG (AID 2283448); conditions: mRNA level, 48 h; actives raise or lower the signal;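 on AC50: differentiated human HepaRG liver cells in serum-free induction medium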
How it was run: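 HepaRG, 48 h exposure, 8-pt half-log series top 100 uM, 0.5% DMSO vehicle, duplicates. Readout: FASN transcript by Fluidigm qRT-PCR; housekeeping-normalized; bidirectional curve fit vs DMSO baseline.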

[3] = read-out: Cyclin D2 (CCND2), CCND2 (gene 894); assay: LTEA_HepaRG_CCND2: Life Technologies and Expression Analysis (LTEA) Assay for Cyclin D2 (CCND2) using HepaRG (AID 2283449); conditions: mRNA level, 48 h; actives raise or lower the signal;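 further: CCND2 transcript measured by TaqMan qRT-PCR and normalised to three housekeeping genes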
How it was run: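 HepaRG, 48 h dosing, 8-pt half-log curve from 100 uM, 0.5% DMSO; duplicate wells. Readout: CCND2 transcript by microfluidic qRT-PCR, housekeeping-normalised; bidirectional fit vs DMSO baseline.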

[4] = read-out: Cyclin Dependent Kinase Inhibitor 1A (CDKN1A), CDKN1A (gene 1026); assay: LTEA_HepaRG_CDKN1A: Life Technologies and Expression Analysis (LTEA) Assay for Cyclin Dependent Kinase Inhibitor 1A (CDKN1A) using HepaRG (AID 2283450); conditions: mRNA level, 48 h; actives raise or lower the signal
How it was run: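 Cryopreserved HepaRG cells were plated and cultured 48 h, then switched to serum-free induction medium. Chemicals (eight half-log concentrations, top 100 uM, 0.5% DMSO) were applied for 48 h. Lysates underwent qRT-PCR for CDKN1A with housekeeping normalization.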

[5] = read-out: Cyclin D1 (CCND1), CCND1 (gene 595); assay: LTEA_HepaRG_CCND1: Life Technologies and Expression Analysis (LTEA) Assay for Cyclin D1 (CCND1) using HepaRG (AID 2283451); conditions: mRNA level, 48 h; actives raise or lower the signal;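 on AC50: differentiated human HepaRG liver cells in serum-free induction medium; TaqMan qRT-PCR transcript level normalised to ACTB GAPDH and POLR2A housekeeping genes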
How it was run: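 Human liver HepaRG line; 48 h dosing, 8 conc. ≤100 uM, 0.5% DMSO; TaqMan qRT-PCR mRNA, 3 housekeeping genes; bidirectional curve fit vs DMSO.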

[6] = CEETOX_H295R_PROG: CeeTox H295R High-throughput Steroidogenesis Assay for Progesterone (PROG) (AID 2283442); conditions: actives raise or lower the signal;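 further: human H295R adrenal cells primed with 10 µM forskolin before dosing; progesterone secreted into medium by H295R cells measured by HPLC-MS/MS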
How it was run: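 Adrenal H295R line, forskolin-stimulated (10 uM, 48 h) before dosing. 48 h exposure, 0.1% DMSO vehicle. Secreted progesterone by reverse-phase HPLC with ESI+ MS/MS quantification; DMSO-normalised bidirectional curve fit.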

Chain of Fatty acid synthase (Homo sapiens) (P49327 whole entry, looked up): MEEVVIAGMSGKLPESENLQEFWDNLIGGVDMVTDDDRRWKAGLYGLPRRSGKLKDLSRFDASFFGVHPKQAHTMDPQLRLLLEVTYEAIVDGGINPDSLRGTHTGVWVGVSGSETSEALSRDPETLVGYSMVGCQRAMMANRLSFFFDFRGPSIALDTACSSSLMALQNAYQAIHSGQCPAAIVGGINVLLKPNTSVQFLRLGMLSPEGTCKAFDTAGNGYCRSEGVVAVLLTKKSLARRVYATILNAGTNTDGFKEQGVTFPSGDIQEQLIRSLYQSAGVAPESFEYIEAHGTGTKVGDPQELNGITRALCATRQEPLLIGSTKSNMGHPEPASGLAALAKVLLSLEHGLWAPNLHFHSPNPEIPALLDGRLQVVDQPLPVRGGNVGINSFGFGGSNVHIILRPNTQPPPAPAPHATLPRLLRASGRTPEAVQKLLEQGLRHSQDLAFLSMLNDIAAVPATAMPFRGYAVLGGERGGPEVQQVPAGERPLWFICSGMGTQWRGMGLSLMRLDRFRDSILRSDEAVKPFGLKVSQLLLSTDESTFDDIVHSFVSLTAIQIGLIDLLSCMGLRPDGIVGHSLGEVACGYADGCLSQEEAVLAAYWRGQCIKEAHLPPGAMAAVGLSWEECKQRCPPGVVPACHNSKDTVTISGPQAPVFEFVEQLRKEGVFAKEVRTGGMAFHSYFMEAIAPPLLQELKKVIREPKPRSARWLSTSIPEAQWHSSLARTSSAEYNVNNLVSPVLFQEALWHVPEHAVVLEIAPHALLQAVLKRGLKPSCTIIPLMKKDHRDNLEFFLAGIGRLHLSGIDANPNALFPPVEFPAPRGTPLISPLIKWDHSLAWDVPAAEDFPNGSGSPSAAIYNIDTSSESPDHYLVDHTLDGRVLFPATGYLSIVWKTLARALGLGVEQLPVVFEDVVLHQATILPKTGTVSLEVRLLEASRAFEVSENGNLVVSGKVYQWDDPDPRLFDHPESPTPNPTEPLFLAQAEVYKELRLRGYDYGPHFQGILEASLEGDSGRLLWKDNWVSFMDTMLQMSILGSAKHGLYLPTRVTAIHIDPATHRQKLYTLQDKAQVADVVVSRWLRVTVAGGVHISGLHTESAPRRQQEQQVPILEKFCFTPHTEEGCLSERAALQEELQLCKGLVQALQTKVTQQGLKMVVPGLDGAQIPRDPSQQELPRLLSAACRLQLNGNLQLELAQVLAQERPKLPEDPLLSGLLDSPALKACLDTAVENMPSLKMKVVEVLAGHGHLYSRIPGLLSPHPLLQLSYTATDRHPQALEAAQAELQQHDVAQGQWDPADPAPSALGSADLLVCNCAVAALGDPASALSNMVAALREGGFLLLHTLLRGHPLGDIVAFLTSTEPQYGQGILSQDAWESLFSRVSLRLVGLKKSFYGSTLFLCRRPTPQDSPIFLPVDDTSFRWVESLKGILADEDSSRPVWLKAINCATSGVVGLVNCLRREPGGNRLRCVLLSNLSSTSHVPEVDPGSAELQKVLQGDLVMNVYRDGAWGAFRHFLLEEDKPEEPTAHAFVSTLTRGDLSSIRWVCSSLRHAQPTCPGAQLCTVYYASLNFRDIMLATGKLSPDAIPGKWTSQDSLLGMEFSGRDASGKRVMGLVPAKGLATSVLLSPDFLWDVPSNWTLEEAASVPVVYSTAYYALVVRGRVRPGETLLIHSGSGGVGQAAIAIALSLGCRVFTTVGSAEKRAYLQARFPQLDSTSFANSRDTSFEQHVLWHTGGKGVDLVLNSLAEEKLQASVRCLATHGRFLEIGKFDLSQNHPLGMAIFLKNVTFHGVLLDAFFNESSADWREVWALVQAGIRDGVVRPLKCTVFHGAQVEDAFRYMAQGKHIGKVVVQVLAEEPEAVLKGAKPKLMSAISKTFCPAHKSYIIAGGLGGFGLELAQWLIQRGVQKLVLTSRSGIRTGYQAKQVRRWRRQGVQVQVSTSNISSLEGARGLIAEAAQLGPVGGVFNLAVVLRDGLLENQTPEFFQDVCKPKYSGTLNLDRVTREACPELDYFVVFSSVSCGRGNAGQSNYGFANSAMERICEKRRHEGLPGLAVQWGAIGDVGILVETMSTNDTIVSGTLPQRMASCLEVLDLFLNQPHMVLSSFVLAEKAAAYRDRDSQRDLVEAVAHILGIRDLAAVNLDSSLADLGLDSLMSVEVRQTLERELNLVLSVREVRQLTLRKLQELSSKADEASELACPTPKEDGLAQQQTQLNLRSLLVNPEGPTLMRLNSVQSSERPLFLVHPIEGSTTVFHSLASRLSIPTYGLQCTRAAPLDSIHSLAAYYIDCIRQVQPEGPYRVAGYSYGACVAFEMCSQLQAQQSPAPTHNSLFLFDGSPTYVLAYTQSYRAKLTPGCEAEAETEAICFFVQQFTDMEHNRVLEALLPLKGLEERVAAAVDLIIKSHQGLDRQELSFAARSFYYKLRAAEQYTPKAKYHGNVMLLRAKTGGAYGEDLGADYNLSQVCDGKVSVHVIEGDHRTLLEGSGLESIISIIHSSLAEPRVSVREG

**Q.** For `N#CC(Br)Br`, which outcome [1] is on record?
**A.** Its outcome is “inactive”.

**Q.** And the outcome [2]?
**A.** Its outcome is “inactive”.

**Q.** And the outcome [3]?
**A.** Its outcome is “inactive”.

**Q.** And the outcome [4]?
**A.** Its outcome is “inactive”.

**Q.** What about the outcome [5] of the same compound?
**A.** Its outcome is “inactive”.

**Q.** What does the source list for `CC(C)(C)OOC(C)(C)CCC(C)(C)OOC(C)(C)C`?
**A.** outcome [1]: inactive; outcome [2]: inactive; outcome [3]: inactive; outcome [4]: inactive; outcome [5]: inactive

**Q.** With `O=C(O)C1C2CCC(O2)C1C(=O)O` (stereo unspecified) as the compound, how does the outcome [1] read?
**A.** The outcome was “inactive”.

**Q.** And the AC50 [2]?
**A.** Its AC50 is 84.3 µM (active).

**Q.** What about the outcome [3] of the same compound?
**A.** Its outcome is “inactive”.

**Q.** And the AC50 [4]?
**A.** Its AC50 is 35.8 µM (active).

**Q.** What about the AC50 [5] of the same compound?
**A.** The AC50 was 32.3 µM (active).

**Q.** What does the source list for `OCCCl`?
**A.** outcome [1]: inactive; outcome [2]: inactive; outcome [3]: inactive; outcome [4]: inactive; outcome [5]: inactive

**Q.** With `CCN(CC)CCO` as the compound, how does the outcome [1] read?
**A.** Its outcome is “inactive”.

**Q.** And the outcome [2]?
**A.** Its outcome is “inactive”.

**Q.** And the outcome [3]?
**A.** Its outcome is “inactive”.

**Q.** What about the outcome [4] of the same compound?
**A.** The outcome was “inactive”.

**Q.** What about the outcome [5] of the same compound?
**A.** Its outcome is “inactive”.

**Q.** With `C[N+](C)(C)CC1CO1` (stereo unspecified) as the compound, how does the outcome [1] read?
**A.** The outcome was “inactive”.

**Q.** And the outcome [2]?
**A.** Its outcome is “inactive”.

**Q.** And the outcome [3]?
**A.** Its outcome is “inactive”.

**Q.** What about the outcome [4] of the same compound?
**A.** The outcome was “inactive”.

**Q.** And the outcome [5]?
**A.** Its outcome is “inactive”.

**Q.** Which results are given for `O=C(N[C@H](c1ccccc1)[C@@H]1CN2CCC1CC2)c1c(Cl)ccc(C(F)(F)F)c1Cl`?
**A.** outcome [1]: inactive; AC50 [2]: 76.8 µM (active); outcome [3]: inactive; outcome [4]: inactive; AC50 [5]: 74.2 µM (active)

**Q.** With `OCCOCCO` as the compound, how does the outcome [1] read?
**A.** The outcome was “inactive”.

**Q.** And the outcome [2]?
**A.** Its outcome is “inactive”.

**Q.** What about the outcome [3] of the same compound?
**A.** The outcome was “inactive”.

**Q.** What about the outcome [4] of the same compound?
**A.** Its outcome is “inactive”.

**Q.** And the outcome [5]?
**A.** Its outcome is “inactive”.

**Q.** For `COc1cc(C=O)cc2c1[C@H](COC(N)=O)[C@]1(OC(C)=O)ON2C[C@H]2[C@@H]1N2C(C)=O`, which AC50 [1] is on record?
**A.** The AC50 was 88.1 µM (active).

**Q.** What about the outcome [2] of the same compound?
**A.** The outcome was “inactive”.

**Q.** And the AC50 [3]?
**A.** The AC50 was 29.6 µM (active).

**Q.** And the outcome [4]?
**A.** The outcome was “inactive”.

**Q.** And the AC50 [5]?
**A.** Its AC50 is 50 µM (active).

**Q.** Which results are given for `Nc1cc(Cl)cc(C(=O)O)c1Cl`?
**A.** outcome [1]: inactive; outcome [2]: inactive; outcome [3]: inactive; outcome [4]: inactive; outcome [5]: inactive

**Q.** Which outcome [1] does the source give for `Brc1ccc(Oc2ccccc2)cc1` here?
**A.** Its outcome is “inactive”.

**Q.** What about the outcome [2] of the same compound?
**A.** Its outcome is “inactive”.

**Q.** What about the outcome [3] of the same compound?
**A.** The outcome was “inactive”.

**Q.** What about the outcome [4] of the same compound?
**A.** Its outcome is “inactive”.

**Q.** And the outcome [5]?
**A.** The outcome was “inactive”.

**Q.** For `CN(C)[C@@H]1C(=O)C(C(N)=O)=C(O)[C@@]2(O)C(=O)C3=C(O)c4c(O)cccc4[C@@](C)(O)[C@H]3C[C@@H]12`, which outcome [1] is on record?
**A.** Its outcome is “inactive”.

**Q.** And the outcome [2]?
**A.** The outcome was “inactive”.

**Q.** What about the outcome [3] of the same compound?
**A.** The outcome was “inactive”.

**Q.** And the outcome [4]?
**A.** The outcome was “inactive”.

**Q.** What about the outcome [5] of the same compound?
**A.** The outcome was “inactive”.

**Q.** What does the source list for `c1ccc2c(c1)-c1cccc3cccc-2c13`?
**A.** AC50 [6]: 4.8 µM (active); AC50 [2]: 69.1 µM (active); outcome [3]: inactive; outcome [4]: inactive; outcome [5]: inactive

**Q.** For `C[C@]12C=CC3=C4CCC(=O)C=C4CC[C@H]3[C@@H]1CC[C@@H]2O`, which AC50 [6] is on record?
**A.** Its AC50 is 0.0975 µM (active).

**Q.** What about the outcome [1] of the same compound?
**A.** Its outcome is “inactive”.

**Q.** What about the AC50 [2] of the same compound?
**A.** Its AC50 is 61 µM (active).

**Q.** And the outcome [3]?
**A.** Its outcome is “inactive”.

**Q.** And the outcome [4]?
**A.** The outcome was “inactive”.

**Q.** What about the outcome [5] of the same compound?
**A.** Its outcome is “inactive”.

**Q.** Which results are given for `CN(C)c1ccccc1`?
**A.** outcome [1]: inactive; outcome [2]: inactive; outcome [3]: inactive; outcome [4]: inactive; outcome [5]: inactive

**Q.** For `[Cl-].[Cl-].[Hg+2]`, which outcome [1] is on record?
**A.** The outcome was “inactive”.

**Q.** And the outcome [2]?
**A.** The outcome was “inactive”.

**Q.** What about the outcome [3] of the same compound?
**A.** Its outcome is “inactive”.

**Q.** What about the outcome [4] of the same compound?
**A.** Its outcome is “inactive”.

**Q.** And the outcome [5]?
**A.** The outcome was “inactive”.

**Q.** Which outcome [1] does the source give for `CCC12COCN1COC2` here?
**A.** Its outcome is “inactive”.

**Q.** What about the outcome [2] of the same compound?
**A.** The outcome was “inactive”.

**Q.** And the outcome [3]?
**A.** Its outcome is “inactive”.

**Q.** And the outcome [4]?
**A.** Its outcome is “inactive”.

**Q.** And the outcome [5]?
**A.** The outcome was “inactive”.

**Q.** What does the source list for `Cc1ccc([N+](=O)[O-])cc1`?
**A.** outcome [1]: inactive; outcome [2]: inactive; outcome [3]: inactive; outcome [4]: inactive; outcome [5]: inactive

**Q.** For `COC(=O)c1ccccc1N`, which outcome [1] is on record?
**A.** Its outcome is “inactive”.

**Q.** And the outcome [2]?
**A.** The outcome was “inactive”.

**Q.** What about the outcome [3] of the same compound?
**A.** The outcome was “inactive”.

**Q.** What about the outcome [4] of the same compound?
**A.** Its outcome is “inactive”.

**Q.** And the outcome [5]?
**A.** Its outcome is “inactive”.

**Q.** Which outcome [1] does the source give for `c1ccc(C2CO2)cc1` (stereo unspecified) here?
**A.** The outcome was “inactive”.

**Q.** What about the outcome [2] of the same compound?
**A.** The outcome was “inactive”.

**Q.** And the outcome [3]?
**A.** Its outcome is “inactive”.

**Q.** And the outcome [4]?
**A.** The outcome was “inactive”.

**Q.** What about the outcome [5] of the same compound?
**A.** The outcome was “inactive”.

**Q.** For `CC(C)COC(=O)c1ccccc1C(=O)OCC(C)C`, which outcome [1] is on record?
**A.** Its outcome is “inactive”.

**Q.** And the outcome [2]?
**A.** Its outcome is “inactive”.

**Q.** What about the outcome [3] of the same compound?
**A.** Its outcome is “inactive”.

**Q.** And the outcome [4]?
**A.** The outcome was “inactive”.

**Q.** What about the outcome [5] of the same compound?
**A.** The outcome was “inactive”.

**Q.** For `ClC1=C(Cl)[C@]2(Cl)[C@H]3[C@H]([C@@H]4C=C[C@H]3C4)[C@@]1(Cl)C2(Cl)Cl`, which outcome [1] is on record?
**A.** The outcome was “inactive”.

**Q.** What about the AC50 [2] of the same compound?
**A.** The AC50 was 28.7 µM (active).

**Q.** What about the outcome [3] of the same compound?
**A.** The outcome was “inactive”.

**Q.** What about the outcome [4] of the same compound?
**A.** Its outcome is “inactive”.

**Q.** What about the outcome [5] of the same compound?
**A.** Its outcome is “inactive”.

**Q.** Which AC50 [1] does the source give for `O=C1CCCO1` here?
**A.** The AC50 was 50 µM (active).

**Q.** And the outcome [2]?
**A.** Its outcome is “inactive”.

**Q.** What about the outcome [3] of the same compound?
**A.** The outcome was “inactive”.

**Q.** And the outcome [4]?
**A.** Its outcome is “inactive”.

**Q.** And the outcome [5]?
**A.** Its outcome is “inactive”.

**Q.** Which results are given for `Clc1ccccc1Cl`?
**A.** outcome [1]: inactive; outcome [2]: inactive; outcome [3]: inactive; outcome [4]: inactive; outcome [5]: inactive

Reference: PubChem BioAssay (EPA / NIEHS)
